We go through 40 molecules from PubChem BioAssay (NCI).

This is part of a sample that, as a whole, favours compounds with a hit. Of some 83,000 tested, about 20% had one in any assay.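 Plates (96-well) were seeded with cells, treated with compound at one concentration, and incubated for 48 hours before percent growth was determined.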 Calls of active or inactive are those of the source.

This test relates to EKVX NSCLC. Nature of the test: NCI-60 one-dose screen, 48 h (100 = growth as untreated, 0 = no growth, -100 = all killed). As to conditions: 10 µM unless noted. The procedure: Growth inhibition of the EKVX human Non-Small Cell Lung tumor cell line is measured as a screen for anti-cancer activity. Cells are grown in 96 well plates and exposed to the test compound for 48 hours. Compounds are tested at a single concentration, which is 10^-5 M for most compounds. The reported endpoint is percent growth (GI% or GIPRCNT), where numbers from 0 - 100% represent growth inhibition, and numbers from -100% - 0 represent cell death. For example, a value of 40 represents 60% growth inhibition. A value of 0 means no net growth occurred over the course of the experiment. A value of -40 indicates 40% of cells at the beginning of the experiment died by the end of the experiment. A value of -100 means all cells are dead at the end of the experiment.
NCI-60 Human Tumor Cell Lines Screen was performed using the standard one-dose NCI protocol, which is described in more detail at https://dtp.cancer.gov/discovery_development/nci-60/default.htm.
Compounds with GIPRCNT values below 10 were considered active. Activity score was based on GIPRCNT using the following formula: […]
Score is 0 for GIPRCNT values of 100 or above, 50 for GIPRCNT values of 0, and 100 for GIPRCNT values of -100.
In the case of `COCCNC(=O)Cc1cc(-c2ccc(Cl)cc2)n(-c2ccccc2)c1C`, the growth is 85.4% (inactive).

`O=C(Nc1ccc(Cl)cc1)C1=NCCCCN1`: the growth is 80% (inactive).

Consider `COc1cccc(NC(=O)c2sc3nc(C)c(C(=O)c4ccccc4)cc3c2N)c1`, for which the growth was 69.1% (inactive).

As to `O=C(CSc1nnc(-c2ccc(Cl)c(Cl)c2)n1-c1ccccc1)Nc1ccc(C(=O)/C=C/c2ccc(Cl)cc2)cc1`, the growth is 88.3% (inactive).

With `O=C(O)/C=C/c1cn(-c2ccccc2)nc1-c1ccc(F)cc1`, the growth is 97.2% (inactive).

Consider `C=CN(C(=O)N1CCN(c2cc3c(cc2F)c(=O)c(C(=O)O)cn3C2CC2)CC1)c1nc(-c2ccc(C)cc2)cs1`, for which the growth was 24.2% (inactive).

As for `Cc1ccc(Nc2oc(-c3ccccc3)nc2[P+](c2ccccc2)(c2ccccc2)c2ccccc2)cc1`, the growth is -31.3% (active).

Take `CC1=C(C(=O)OCc2ccccc2)C(c2ccc3c(c2)OCO3)n2c(nc3ccccc32)N1` (stereo not given): the growth was 64.4% (inactive).

In the case of `COc1ccc(-c2cn(Cc3ccc4c(Br)cc(Br)c(O)c4n3)nn2)cc1`, the growth is 84.2% (inactive).

For `O=C(O)CCCN1C(=O)CSC1=S`, the growth is 103% (inactive).

On to `COC(=O)[C@H](C)NC(=O)c1ccc(NC(=O)c2[nH]c(C)c(Cl)c2Cl)c(OCCN)c1`, for which the growth was 103% (inactive).

In the case of `CNC(=O)c1cc(Oc2ccc3nc(NC(=O)NC(C)C)sc3c2)ccn1`, the growth was 93.7% (inactive).

As for `COc1cc(/C=C2\C(=O)N(CCOc3cc(O)c4c(=O)cc(-c5ccccc5)oc4c3)c3ccccc32)cc(OC)c1O`, the growth was 83.2% (inactive).

As to `COc1ccc(-c2cc(-c3ccc(Cl)cc3)c(C#N)c(=O)n2CCCCC(=O)NO)cc1`, the growth was 71.9% (inactive).

`CC/C(=C(/c1ccc(Cl)cc1)c1ccc(OCCN2CCCC2)cc1)c1ccccc1`: the growth was 59.3% (inactive).

Regarding `Nc1ncnc2c1N=C(c1ccc([N+](=O)[O-])cc1)CC(c1ccc3c(c1)OCO3)N2` (stereo not given), the growth is 86% (inactive).

For `CC1=C([Se]CC(OC(=O)[C@@H](CO)NC(=O)OC(C)(C)C)C(=O)NCCCCCC(=O)OCc2ccccc2)C(=O)c2ccccc2C1=O` (stereo not given in full), the growth was -75.5% (active).

For `COc1ccc(/C=N\NC(=O)c2ccc3nc(-c4ccc(Cl)cc4)[nH]c3c2)cc1`, the growth was 29.4% (inactive).

On to `O=c1ccc2c(ccc3ncccc32)o1`, for which the growth is 118% (inactive).

As to `CCc1ccc(Cc2cnc(NC(=O)c3cc(C)oc3C)s2)cc1`, the growth is 39.6% (inactive).

On to `Oc1cccc2c1NCCC2`, for which the growth is 22.3% (inactive).

For `CCCCCCCCNC(=O)[C@@H](N)CSCOC(C)=O`, the growth was 111% (inactive).

For `Cc1oc2ccc(O)c(CN3CCCCCC3)c2c1C(=O)Nc1ccc(C(F)(F)F)cc1`, the growth was 64.1% (inactive).

`O=C(CSc1nnc(-c2cc(-c3ccc(Cl)cc3)nc3ccccc23)n1-c1ccccc1)Nc1ccc(Cl)cc1`: the growth was 94.8% (inactive).

On to `NC(=N\N=C/c1ccc(Cl)cc1Cl)/C(N)=N\N=C/c1ccc(Cl)cc1Cl`, for which the growth was 77.3% (inactive).

Turning to `CCOC(=O)c1c(C)n2c(=O)cc(C)c3c(OC(C)=O)c(OC(C)=O)cc1c32`, the growth is 93.1% (inactive).

As to `CC(C)(C)n1cc(-c2ccnc(NCCNS(=O)(=O)c3cccc4ccccc34)c2)c(-c2cccc(O)c2)n1`, the growth was 69.8% (inactive).

As for `COc1cc2cc(Oc3ccc(NC(=O)Nc4ccc(F)c(C(F)(F)F)c4)cc3)c(C)nc2cc1OCCN1CCCCC1`, the growth was 57.6% (inactive).

For `CN(C)CCOc1nc2c3cc([N+](=O)[O-])ccc3nn2c2ccccc12`, the growth was 67.3% (inactive).

`O=C(Nc1cccc(Cn2c(=O)[nH]c3ccc(Oc4ncccn4)cc3c2=O)c1)c1cccc(Cl)c1`: the growth is 46.3% (inactive).

With `CO[C@H]1CC(c2ccc[nH]2)=N[C@]12O[C@@H](C)C[C@@H]1CCCCCCCc3ccc([nH]3)[C@H]12`, the growth is 29.4% (inactive).

With `CCCCCCCCCCCCCCCCCCOc1ccccc1CC(=O)OCC[N+]1(C)CCCCC1`, the growth was 63.1% (inactive).

As for `COc1cc2c(c(OC)c1OC)C(=O)CC(c1cccc(C(=O)Nc3ccc(Br)cc3)c1)O2` (stereo not given), the growth was 63.5% (inactive).

As for `N#Cc1c(-c2ccc(Cl)cc2)nc(NN=Cc2cccc(Cl)c2)nc1N1CCOCC1`, the growth was 77.7% (inactive).

As to `CCOC(=O)C1=C(C)N(C)C(=O)N(C)C1c1ccccc1` (stereo not given), the growth was 97.2% (inactive).

For `Clc1nc(N2CCC[N+]3(CC2)CC[N+]2(CCCNCC2)CC3)nc(N2CCC[N+]3(CC2)CC[N+]2(CCCNCC2)CC3)n1` (stereo not given), the growth was 108% (inactive).

Turning to `C=CCn1c(SCC(=O)Nc2ccc(C(=O)/C=C/c3ccc(Cl)cc3)cc2)nnc1-c1ccc(Cl)c(Cl)c1`, the growth was 79.7% (inactive).

For `O=C(CNc1ncco1)Nc1ccc(S(=O)(=O)c2ccc(NC(=O)CNc3ncco3)cc2)cc1`, the growth was 50.4% (inactive).

Consider `O=C1c2ccccc2C(=O)c2cc(Cn3c[n+](Cc4ccc5ccccc5c4)c4ccccc43)ccc21`, for which the growth is 73.9% (inactive).

Regarding `O=c1c(/C=C/c2c(O)ccc3ccccc23)nnc2sc(-c3cccc([N+](=O)[O-])c3)nn12`, the growth is 54.4% (inactive).
